The text below walks through data of ChEMBL document CHEMBL2218924, “A broad activity screen in support of a chemogenomic map for kinase signalling research and drug discovery” (Biochem J, 2013).

The target in assay [1] is T1, Serine/threonine-protein kinase TBK1 (Homo sapiens) (UniProt Q9UHD2).
T1 sequence (whole entry): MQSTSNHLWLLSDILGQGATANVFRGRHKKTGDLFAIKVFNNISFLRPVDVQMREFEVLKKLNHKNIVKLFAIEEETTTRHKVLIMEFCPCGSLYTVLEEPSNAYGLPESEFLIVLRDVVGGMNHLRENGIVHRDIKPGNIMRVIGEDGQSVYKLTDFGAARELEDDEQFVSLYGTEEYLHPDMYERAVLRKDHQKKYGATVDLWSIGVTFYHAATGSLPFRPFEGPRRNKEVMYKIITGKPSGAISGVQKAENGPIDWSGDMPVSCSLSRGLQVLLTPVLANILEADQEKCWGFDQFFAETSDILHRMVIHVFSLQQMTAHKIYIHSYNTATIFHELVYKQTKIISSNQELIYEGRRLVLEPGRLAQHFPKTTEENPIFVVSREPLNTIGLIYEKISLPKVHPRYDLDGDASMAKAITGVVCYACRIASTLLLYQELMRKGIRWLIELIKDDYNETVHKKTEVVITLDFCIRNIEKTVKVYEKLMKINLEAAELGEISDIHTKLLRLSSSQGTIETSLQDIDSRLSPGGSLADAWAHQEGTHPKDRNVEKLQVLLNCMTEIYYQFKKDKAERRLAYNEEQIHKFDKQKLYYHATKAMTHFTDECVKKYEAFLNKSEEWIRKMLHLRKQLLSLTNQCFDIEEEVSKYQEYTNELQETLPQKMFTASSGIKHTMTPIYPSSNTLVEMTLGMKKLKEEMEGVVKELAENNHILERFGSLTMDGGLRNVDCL
The note with it: at 10 µM.

For assay [2], the target named is T2, TGF-beta receptor type-1 (Homo sapiens) (UniProt P36897).
T2 sequence (whole entry): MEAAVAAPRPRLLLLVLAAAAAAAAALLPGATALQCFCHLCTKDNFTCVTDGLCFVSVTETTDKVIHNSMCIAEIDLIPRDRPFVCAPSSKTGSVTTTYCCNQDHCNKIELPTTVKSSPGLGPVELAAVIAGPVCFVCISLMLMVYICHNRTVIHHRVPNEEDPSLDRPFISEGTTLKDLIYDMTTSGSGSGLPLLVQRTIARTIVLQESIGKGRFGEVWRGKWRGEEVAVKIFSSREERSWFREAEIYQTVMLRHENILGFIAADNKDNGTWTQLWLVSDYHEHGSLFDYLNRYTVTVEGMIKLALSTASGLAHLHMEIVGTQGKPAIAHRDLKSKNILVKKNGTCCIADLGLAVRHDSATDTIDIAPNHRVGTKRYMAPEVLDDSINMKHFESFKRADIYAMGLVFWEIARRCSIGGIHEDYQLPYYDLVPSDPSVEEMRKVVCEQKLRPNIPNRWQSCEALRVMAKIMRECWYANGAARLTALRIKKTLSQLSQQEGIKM
The following applies: at 1 µM.

Assay [3] concerns the target T2, TGF-beta receptor type-1 (Homo sapiens). The following applies: at 10 µM.
Assay [4] deals with Insulin-like growth factor 1 receptor (Homo sapiens) (UniProt P08069). The following applies: at 1 µM.
Chain of Insulin-like growth factor 1 receptor (Homo sapiens) (P08069 31-736 limits assumed): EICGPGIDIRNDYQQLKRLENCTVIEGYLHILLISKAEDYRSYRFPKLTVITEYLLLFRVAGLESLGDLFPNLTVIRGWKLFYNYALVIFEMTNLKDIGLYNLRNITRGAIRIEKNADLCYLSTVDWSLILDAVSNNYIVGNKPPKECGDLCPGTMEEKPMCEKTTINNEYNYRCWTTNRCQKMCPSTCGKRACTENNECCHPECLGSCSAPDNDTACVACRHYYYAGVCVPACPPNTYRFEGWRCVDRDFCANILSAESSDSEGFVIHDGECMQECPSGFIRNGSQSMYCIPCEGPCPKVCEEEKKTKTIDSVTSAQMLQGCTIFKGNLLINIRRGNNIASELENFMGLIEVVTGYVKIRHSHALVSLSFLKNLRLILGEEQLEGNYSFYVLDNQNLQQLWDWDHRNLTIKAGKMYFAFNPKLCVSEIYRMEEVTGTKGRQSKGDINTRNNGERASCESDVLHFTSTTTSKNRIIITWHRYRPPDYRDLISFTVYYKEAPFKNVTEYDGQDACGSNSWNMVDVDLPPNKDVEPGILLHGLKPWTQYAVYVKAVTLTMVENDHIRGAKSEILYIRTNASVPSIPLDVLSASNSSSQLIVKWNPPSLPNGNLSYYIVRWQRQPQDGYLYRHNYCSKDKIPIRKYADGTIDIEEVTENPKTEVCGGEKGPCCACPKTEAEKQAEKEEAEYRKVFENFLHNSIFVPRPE
Chain of Insulin-like growth factor 1 receptor (Homo sapiens) (P08069 741-1367 limits assumed): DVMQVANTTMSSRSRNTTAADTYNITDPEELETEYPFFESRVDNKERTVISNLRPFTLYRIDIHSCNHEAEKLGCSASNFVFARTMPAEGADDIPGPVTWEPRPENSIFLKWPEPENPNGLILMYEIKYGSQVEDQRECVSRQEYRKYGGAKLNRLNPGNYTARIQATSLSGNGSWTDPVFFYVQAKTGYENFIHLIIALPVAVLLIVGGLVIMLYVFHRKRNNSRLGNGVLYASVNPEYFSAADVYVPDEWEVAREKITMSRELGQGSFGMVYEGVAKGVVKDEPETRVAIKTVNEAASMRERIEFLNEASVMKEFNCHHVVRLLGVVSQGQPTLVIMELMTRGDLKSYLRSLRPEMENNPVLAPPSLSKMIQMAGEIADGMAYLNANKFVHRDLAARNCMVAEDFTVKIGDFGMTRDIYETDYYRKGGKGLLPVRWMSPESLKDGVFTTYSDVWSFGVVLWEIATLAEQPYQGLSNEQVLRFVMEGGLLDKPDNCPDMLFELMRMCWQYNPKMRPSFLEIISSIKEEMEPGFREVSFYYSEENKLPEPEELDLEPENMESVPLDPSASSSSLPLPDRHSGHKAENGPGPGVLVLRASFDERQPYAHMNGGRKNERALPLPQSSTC
Assay [5] has the same target. The note with it: at 10 µM.
Assay [6] has as its target T3, Inhibitor of nuclear factor kappa-B kinase subunit alpha (Homo sapiens) (UniProt O15111).
T3 sequence (whole entry): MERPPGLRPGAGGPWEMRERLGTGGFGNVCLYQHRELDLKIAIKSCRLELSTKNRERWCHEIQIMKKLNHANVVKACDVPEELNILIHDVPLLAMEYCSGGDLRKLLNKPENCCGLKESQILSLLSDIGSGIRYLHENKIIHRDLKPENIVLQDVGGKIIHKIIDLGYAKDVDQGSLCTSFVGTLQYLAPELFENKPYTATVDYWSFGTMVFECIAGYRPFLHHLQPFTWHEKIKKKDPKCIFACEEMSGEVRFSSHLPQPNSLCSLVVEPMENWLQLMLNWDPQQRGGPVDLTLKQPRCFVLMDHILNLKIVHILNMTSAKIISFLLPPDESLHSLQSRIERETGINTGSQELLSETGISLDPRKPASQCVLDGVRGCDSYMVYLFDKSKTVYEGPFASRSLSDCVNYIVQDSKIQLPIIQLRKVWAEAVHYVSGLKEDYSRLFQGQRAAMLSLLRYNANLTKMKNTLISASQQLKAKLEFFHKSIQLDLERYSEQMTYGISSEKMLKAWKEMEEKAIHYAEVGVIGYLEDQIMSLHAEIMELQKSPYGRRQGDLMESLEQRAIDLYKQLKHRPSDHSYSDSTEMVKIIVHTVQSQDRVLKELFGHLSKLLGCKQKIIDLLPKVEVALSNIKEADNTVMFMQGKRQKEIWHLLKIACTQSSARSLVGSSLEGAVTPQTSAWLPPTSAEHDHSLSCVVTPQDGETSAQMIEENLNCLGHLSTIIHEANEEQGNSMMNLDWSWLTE
The following applies: at 1 µM.

In assay [7] the target is T3, Inhibitor of nuclear factor kappa-B kinase subunit alpha (Homo sapiens). The following applies: at 10 µM.
The target of assay [8] is T4, Inhibitor of nuclear factor kappa-B kinase subunit beta (Homo sapiens) (UniProt O14920).
T4 sequence (whole entry): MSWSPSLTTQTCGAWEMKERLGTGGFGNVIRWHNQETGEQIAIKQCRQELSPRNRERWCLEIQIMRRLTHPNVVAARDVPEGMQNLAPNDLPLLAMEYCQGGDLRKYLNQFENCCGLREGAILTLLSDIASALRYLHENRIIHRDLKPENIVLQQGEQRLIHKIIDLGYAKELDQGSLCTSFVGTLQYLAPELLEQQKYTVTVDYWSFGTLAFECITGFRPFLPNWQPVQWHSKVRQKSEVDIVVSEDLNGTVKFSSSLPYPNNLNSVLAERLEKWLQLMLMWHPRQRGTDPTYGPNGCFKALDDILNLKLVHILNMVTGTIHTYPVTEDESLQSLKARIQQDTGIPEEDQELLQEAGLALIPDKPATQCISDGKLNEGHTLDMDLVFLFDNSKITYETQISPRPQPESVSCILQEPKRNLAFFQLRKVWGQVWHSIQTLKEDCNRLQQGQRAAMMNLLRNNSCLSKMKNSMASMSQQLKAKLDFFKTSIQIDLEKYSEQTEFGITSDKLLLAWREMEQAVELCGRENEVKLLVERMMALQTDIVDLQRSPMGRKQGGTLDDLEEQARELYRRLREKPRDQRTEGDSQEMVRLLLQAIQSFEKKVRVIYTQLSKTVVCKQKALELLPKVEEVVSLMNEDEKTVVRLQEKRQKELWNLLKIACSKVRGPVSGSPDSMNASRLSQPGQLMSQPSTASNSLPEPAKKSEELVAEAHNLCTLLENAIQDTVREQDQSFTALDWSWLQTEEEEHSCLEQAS
The following applies: at 1 µM.

The target in assay [9] is T4, Inhibitor of nuclear factor kappa-B kinase subunit beta (Homo sapiens). The following applies: at 10 µM.
Assay [10] deals with Insulin receptor (Homo sapiens) (UniProt P06213). The note with it: at 1 µM.
Chain of Insulin receptor (Homo sapiens) (P06213 28-758 limits assumed): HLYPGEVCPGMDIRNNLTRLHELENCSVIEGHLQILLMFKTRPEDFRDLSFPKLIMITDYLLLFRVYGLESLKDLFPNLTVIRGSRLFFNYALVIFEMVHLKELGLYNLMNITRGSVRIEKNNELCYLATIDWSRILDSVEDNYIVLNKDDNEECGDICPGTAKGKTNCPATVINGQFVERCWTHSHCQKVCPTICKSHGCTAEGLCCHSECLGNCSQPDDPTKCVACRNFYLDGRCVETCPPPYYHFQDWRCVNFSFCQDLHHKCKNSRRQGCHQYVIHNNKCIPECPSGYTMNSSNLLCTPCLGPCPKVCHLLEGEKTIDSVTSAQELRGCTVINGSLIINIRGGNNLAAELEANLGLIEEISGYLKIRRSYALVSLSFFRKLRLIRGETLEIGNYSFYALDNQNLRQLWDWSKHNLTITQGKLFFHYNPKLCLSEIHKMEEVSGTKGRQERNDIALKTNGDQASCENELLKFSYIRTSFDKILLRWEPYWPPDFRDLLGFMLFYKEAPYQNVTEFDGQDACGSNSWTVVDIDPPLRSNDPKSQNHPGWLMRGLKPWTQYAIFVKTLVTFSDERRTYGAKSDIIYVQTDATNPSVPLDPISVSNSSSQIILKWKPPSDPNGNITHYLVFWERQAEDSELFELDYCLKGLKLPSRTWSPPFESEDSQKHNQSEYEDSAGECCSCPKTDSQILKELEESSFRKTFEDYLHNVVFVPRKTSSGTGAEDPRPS
Chain of Insulin receptor (Homo sapiens) (P06213 763-1382 limits assumed): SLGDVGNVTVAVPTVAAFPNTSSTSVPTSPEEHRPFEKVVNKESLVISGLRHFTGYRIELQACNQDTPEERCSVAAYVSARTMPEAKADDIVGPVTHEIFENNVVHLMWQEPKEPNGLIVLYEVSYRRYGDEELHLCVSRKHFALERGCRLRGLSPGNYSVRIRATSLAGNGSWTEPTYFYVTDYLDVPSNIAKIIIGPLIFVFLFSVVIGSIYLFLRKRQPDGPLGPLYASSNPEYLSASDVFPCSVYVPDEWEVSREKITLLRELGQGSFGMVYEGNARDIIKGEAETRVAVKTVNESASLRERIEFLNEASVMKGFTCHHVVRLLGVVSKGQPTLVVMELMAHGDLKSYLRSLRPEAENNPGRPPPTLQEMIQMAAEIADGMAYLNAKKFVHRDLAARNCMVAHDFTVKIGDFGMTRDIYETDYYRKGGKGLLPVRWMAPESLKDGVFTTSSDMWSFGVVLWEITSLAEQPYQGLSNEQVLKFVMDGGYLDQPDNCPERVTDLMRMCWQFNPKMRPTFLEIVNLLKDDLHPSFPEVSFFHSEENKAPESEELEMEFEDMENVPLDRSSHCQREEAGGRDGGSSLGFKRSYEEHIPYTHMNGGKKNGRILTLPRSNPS

The term residual activity denotes what remains of the control signal, in per cent.

Regarding `Ic1cccc(CSc2nnc(-c3ccncc3)o2)c1`, the residual activity is 6% in assay [1]; 82% in assay [2]; 79% in assay [3]; 79% in assay [4]; 95% in assay [5]; 80% in assay [6]. The residual activity in assay [7] was determined as 72%; in assay [8], 87%; in assay [9], 79%; in [10], 93%.
